Bioassay records (PubChem)
p47phox inh – blocks human p47phox regulatory protein of NADPH oxidases; P14598; p47phox/p22phox peptide binding, fluorescence polarization, 2 h; inhibition, % at 24.7 µM; hit rate 0.53% among 220,000; AID 1274;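 active = inhibition above about 30%, limit read from the data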
HSV replic up – increases HSV replication in cells. HSV replication augmentation in cells, fold increase. maximum fold increase. hit rate 0.005% among 220,000. AID 1956; in the data active = maximum fold increase above about 1.5; inconclusive = no clear call, values can overlap the other calls; tested in PC3 cells
Wee1 degr inh – inhibitors of human Wee1 degradation; hit rate 1.2% among 220,000; AID 1321; HeLa Luc-Wee1K328M stability, luciferase luminescence; 100% = proteasome inhibitor MG132 effect; P30291; reporter increase, % at 5 µM;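 active = activation above the mean of all tested compounds plus 3 SD, set per screening run, cut at about 8.8% in these data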;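 note: cells exposed to compound for 20 h before luminescence read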
EP2 mod – EP2 receptor (human) modulation. EP2-expressing cells, cAMP HTRF FRET, PGE2 co-stimulation. induction, % at 25 µM. hit rate 0.83% among 260,000. AID 940;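 active = compounds whose cAMP rise, as percent of the full-agonist control response, exceeds 60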;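 note: rat C6 glioma line stably carrying human EP2 under a CMV promoter; the protocol text gives 20 µM as final concentration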
EP2 antag – inhibitors of human EP2 prostaglandin E2 receptor | P43116 | C6 glioma cells expressing human EP2, cAMP TR-FRET; cells stimulated with saturating PGE2 | inhibition, % at 25 µM | hit rate 0.52% among 260,000 | AID 1422;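 active = percent inhibition above 40 after rounding to a whole number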;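 note: rat C6 glioma host cells with rolipram phosphodiesterase inhibitor present; the protocol text gives 20 µM as final concentration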
Furin inh – blocks human furin protease activity. P09958. purified furin, fluorogenic substrate cleavage. inhibition, % at 20 µM or 30 µM. hit rate 0.061% among 220,000; in the data active = inhibition above about 25%
Hits are given with their value; – = inactive; ? = inconclusive; · = no result given; + = active, no number; ! = repeats disagree. Sampled rows, rich in hits. Any-hit rate of the full collection: about 2.8%.

SMILES | p47phox inh | HSV replic up | Wee1 degr inh | EP2 mod | EP2 antag | Furin inh
CCc1ccc(CN2CCc3c(nc(N4CC(C)OC(C)C4)[nH]c3=O)C2)cc1 (centres undefined) | · | · | · | – | – | ·
COc1cc(C2N=C(c3ccccc3)NO2)cc(Br)c1O (centres undefined) | + | – | – | – | – | –
COc1ccc(-n2c(N)c(C(=O)NCC3CCCO3)sc2=S)cc1 (centres undefined) | – | – | 10 | – | – | –
O=C(Nc1ccc(N2CCOCC2)c(Cl)c1)c1cccs1 | · | · | · | – | – | ·
CN(Cc1cc(C(C)(C)C)cc(Br)c1O)Cc1cc(C(C)(C)C)cc(Br)c1O | · | · | · | – | 42.6 | ·
Cc1nc2ccc(NC(=O)NC(=O)c3c(Cl)cccc3Cl)cc2o1 | – | – | 10.1 | – | – | –
Oc1oc(-c2ccccc2)nc1C=Nc1ccccc1 | 44 | – | – | – | · | –
CCc1ccc2oc(-c3cc(N)ccc3Cl)nc2c1 | – | – | – | – | – | –
O=C1CC(CCC(=O)NC2CC2)c2ccccc2N1 (centres undefined) | – | – | 9.0 | – | – | –
CC(C)N1CC23C=CC(O2)C(C(=O)N2CCC(c4ccncc4)CC2)C3C1=O (centres undefined) | · | · | · | – | – | ·
C=CCn1c(SCC(=O)NC2CCS(=O)(=O)C2)nc2scc(C3CC3)c2c1=O (centres undefined) | – | – | 9.7 | – | – | –
c1ccc(Sc2ncnc3ccccc23)cc1 | – | – | – | – | – | –
O=C(O)c1cccc(N2C(=O)c3ccc4c5c(ccc(c35)C2=O)C(=O)N(c2cccc(C(=O)O)c2)C4=O)c1 | – | – | – | – | – | –
CC(C)NC(=O)CC1Sc2ccc(C(F)(F)F)cc2NC1=O (centres undefined) | · | · | · | – | – | ·
Oc1cc(CN2COc3ccccc32)c(O)cc1CNC1CCCCC1 | · | · | · | – | 118.0 | ·
CCOC(=O)Cn1nc(CC)n2c(cc3sccc32)c1=O | · | · | · | – | · | ·
CCCCCCCCCCCCCCCCn1cc[n+](C)c1 | 102 | – | – | – | – | –
C=CCn1c(SCCN2C(=O)c3ccccc3C2=O)nc2scc(-c3ccccc3)c2c1=O | – | – | – | – | 66 | –
CCCCC(CC)CN=C(N)NC(N)=NCCCCCCN=C(N)NC(N)=NCC(CC)CCCC (centres undefined) | · | · | · | – | 71.2 | ·
COCCN1C(=O)C(=O)/C(=C(\O)c2cc(C)ccc2C)C1c1cccnc1 (centres undefined) | · | · | · | – | – | ·
COc1ccc(N(C(C)C(=O)NCc2ccncc2)S(C)(=O)=O)cc1 (centres undefined) | · | · | · | – | – | ·
O=C1c2ccccc2C(=O)N1SC1CCCCC1 | – | – | – | – | 87 | –
O=S(=O)(c1ccc(Oc2ccccc2)cc1)N1CCOCC1 | – | – | – | – | – | –
COC(=O)c1ccc(NC(=O)CN2CCC(NC(=O)c3ccco3)CC2)cc1 | – | – | 11 | – | – | –
CCOC(=O)C1=C(C)NC(=S)N(C(C)=O)C1c1ccccc1 (centres undefined) | – | – | – | 65 | · | –
SMILES | p47phox inh | HSV replic up | Wee1 degr inh | EP2 mod | EP2 antag | Furin inh
CCOC(=O)C1CCN(C(=O)c2ccc(CNS(=O)(=O)c3ccc(C)cc3)cc2)CC1 | 33 | – | – | – | – | –
O=C(NCC1CCCO1)C(c1ccncc1)N(Cc1cccs1)C(=O)Cn1nnc(-c2ccc(F)cc2)n1 (centres undefined) | – | – | – | – | – | –
COc1ccccc1CN(Cc1nc2ccccc2c(=O)[nH]1)S(=O)(=O)c1ccc(C)cc1 | – | – | – | 61.2 | – | –
CCn1c2c(c3cc(Br)ccc31)CCC/C2=N\O | – | – | – | – | – | –
CCN(CC)c1ccc(/C=C2/C(=O)N(c3ccc([N+](=O)[O-])cc3)N=C2N2CCOCC2)cc1 | – | · | – | – | · | –
CC(=O)c1ccc(NC(=O)C(C)OC(=O)c2ccc3c(c2)nc(C)n3-c2ccccc2)cc1 (centres undefined) | – | – | 8.8 | – | – | –
CCN(CC(=O)NCc1cccs1)S(=O)(=O)c1cccc(C(C)=O)c1 | – | – | – | – | – | –
CCOC(=O)c1c(NC(=O)Cn2c(=O)sc3ccccc32)sc(C)c1C | · | · | · | – | – | ·
COc1ccc2cc(C#N)c(SCC(=O)NC(C)(C)C)nc2c1 | · | · | · | – | – | ·
O=C(c1nc2ccc([N+](=O)[O-])cc2[nH]c1=O)[C@@H](O)c1ccc2c(c1)OCO2 | · | · | · | – | 50 | ·
